In PubChem BioAssay (NCI):
This is part of a sample that, as a whole, favours compounds with a hit. Of some 83,000 tested, about 20% had one in any assay.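 Method: cells in 96-well plates; compound added at one concentration; 48 h incubation; percent growth measured; values under 10 scored active.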 Calls of active or inactive are those of the source.

Assays:
Assay in all cases: NCI-60 one-dose screen, 48 h (100 = growth as untreated, 0 = no growth, -100 = all killed)
Settings in all cases: 10 µM unless noted
EKVX NSCLC = test system: EKVX NSCLC
SN12C renal = test system: SN12C renal
UO-31 renal = test system: UO-31 renal
TK-10 renal = test system: TK-10 renal
ACHN renal = test system: ACHN renal
CAKI-1 renal = test system: CAKI-1 renal
A498 renal = test system: A498 renal
CCRF-CEM leukemia = test system: CCRF-CEM leukemia
MOLT-4 leukemia = test system: MOLT-4 leukemia

Measured: growth

O=C1C2=C(CCN(Cc3ccccc3)C2)N2CCN=C2N1Cc1ccc(C(F)(F)F)cc1
inactive: EKVX NSCLC 20.6% | SN12C renal 23.1% | UO-31 renal 25.4% | TK-10 renal 37.7% | ACHN renal 31.3% | CAKI-1 renal 28.6% | CCRF-CEM leukemia 52.6% | MOLT-4 leukemia 59.8%
active: A498 renal -0.0454%

C=C(C)C1CCC(=C)C2CCC3(C)OC12/C=C(/COC(C)=O)CCC3O (stereo unspecified)
inactive: EKVX NSCLC 96.1% | SN12C renal 106% | UO-31 renal 92.7% | TK-10 renal 121% | ACHN renal 98.2% | A498 renal 104% | CCRF-CEM leukemia 130% | MOLT-4 leukemia 83.6%
active: CAKI-1 renal 6.18%

NC(N)=N/N=C/c1ccc(Br)cc1
inactive: EKVX NSCLC 62.4% | SN12C renal 62.1% | UO-31 renal 47.4% | TK-10 renal 13.9% | ACHN renal 44.5% | CAKI-1 renal 27.1% | A498 renal 44.8% | MOLT-4 leukemia 38.9%

NC(=O)CC1(O)C=C(Br)C(=O)C(Br)=C1
active: UO-31 renal -53.6% | ACHN renal -59.4% | CAKI-1 renal -10.2% | CCRF-CEM leukemia -45% | MOLT-4 leukemia -53%
inactive: EKVX NSCLC 91.4% | SN12C renal 117% | TK-10 renal 17.1%

CCN(CC)CCOc1ccc(/C(=C(\C)c2ccc(F)c(OC)c2)c2ccc(Cl)cc2)cc1
inactive: EKVX NSCLC 56.4% | SN12C renal 38% | TK-10 renal 49.5% | ACHN renal 25.8% | CAKI-1 renal 17.1% | A498 renal 48.1% | CCRF-CEM leukemia 13.9%
active: UO-31 renal 7.48% | MOLT-4 leukemia -1.16%

O=C(O)CC1Sc2ccccc2NC1=O (stereo unspecified)
inactive: EKVX NSCLC 113% | SN12C renal 102% | UO-31 renal 86.3% | TK-10 renal 149% | ACHN renal 95.5% | CAKI-1 renal 72.8% | A498 renal 124% | CCRF-CEM leukemia 107% | MOLT-4 leukemia 92.5%

O=c1ccn(C2OC(F)(CO)C(O)C2F)c(=O)[nH]1 (stereo unspecified)
inactive: EKVX NSCLC 91.2% | SN12C renal 102% | UO-31 renal 97.1% | TK-10 renal 90.3% | ACHN renal 98.9% | CAKI-1 renal 94.3% | A498 renal 68.5% | CCRF-CEM leukemia 103% | MOLT-4 leukemia 99.8%

Cc1cnc(Nc2ccc(N3CCN(C)CC3)cc2)nc1Nc1ccc(Cl)c(NS(=O)(=O)C(C)(C)C)c1
inactive: EKVX NSCLC 32.5% | SN12C renal 34% | CAKI-1 renal 25% | CCRF-CEM leukemia 34.2%
active: UO-31 renal -20.7% | TK-10 renal 0.435% | ACHN renal -4.72% | A498 renal -85.4% | MOLT-4 leukemia 10%

CN(C)c1ccc2cc(-c3ccccc3F)c(N)nc2c1
active: A498 renal -7.09%
inactive: EKVX NSCLC 31.1% | SN12C renal 54.9% | UO-31 renal 34% | TK-10 renal 34.6% | ACHN renal 41.2% | CAKI-1 renal 37.5% | CCRF-CEM leukemia 45.7% | MOLT-4 leukemia 35.1%

C=C(C=O)[C@@H]1CC=C(C=O)CC1
active: EKVX NSCLC 2.06% | SN12C renal -14.1% | UO-31 renal -41.7% | TK-10 renal -42.2% | ACHN renal -54.9% | CAKI-1 renal -31.7% | CCRF-CEM leukemia -52.7% | MOLT-4 leukemia -40.8%
inactive: A498 renal 81.7%

CC(/C=N/NC(=O)c1cc(-c2ccco2)[nH]n1)=C\c1ccccc1
inactive: EKVX NSCLC 89.2% | SN12C renal 95% | UO-31 renal 96.8% | TK-10 renal 123% | ACHN renal 93.1% | CAKI-1 renal 80.8% | A498 renal 110% | CCRF-CEM leukemia 92.3% | MOLT-4 leukemia 96.6%

O=C1C2=C(CCN(Cc3ccccc3)C2)N2CCN=C2N1Cc1ccc(F)cc1F
inactive: EKVX NSCLC 30.2% | SN12C renal 28.8% | UO-31 renal 32.5% | TK-10 renal 44.8% | ACHN renal 35.6% | CAKI-1 renal 32.9% | A498 renal 14.6% | CCRF-CEM leukemia 56.7% | MOLT-4 leukemia 74.1%

COC(=O)CNC(=O)C(=O)c1c(O)c(O)c(C(C)C)c2cc(C)c(-c3c(C)cc4c(C(C)C)c(O)c(O)c(C(=O)C(=O)NCC(=O)OC)c4c3O)c(O)c12
active: EKVX NSCLC 5.91% | UO-31 renal 1.7% | ACHN renal 3.33%
inactive: SN12C renal 32.9% | TK-10 renal 22.6% | CAKI-1 renal 51.4% | A498 renal 27.6% | CCRF-CEM leukemia 24.4% | MOLT-4 leukemia 15.7%

CCNCCNc1cc(-c2ccc(Cl)cc2)c(C#N)c2nc3ccccc3n12
active: UO-31 renal -95.2% | TK-10 renal -20.3% | ACHN renal -60% | A498 renal 2.87% | CCRF-CEM leukemia -21.3% | MOLT-4 leukemia -28.7%
inactive: EKVX NSCLC 11.2% | SN12C renal 44.9% | CAKI-1 renal 39.5%

CC(=O)NCC(=O)Nc1ccc(-c2nnc3ccccn23)nc1.CC(=O)NCC(=O)Nc1ccc(-c2nnc3ccccn23)nc1.[Pt+2]
inactive: EKVX NSCLC 110% | SN12C renal 106% | UO-31 renal 106% | TK-10 renal 103% | ACHN renal 103% | CAKI-1 renal 115% | A498 renal 101% | CCRF-CEM leukemia 93.3% | MOLT-4 leukemia 96.9%

COc1ccc(-n2sc(=O)n(Cc3ccc(COC(=O)C(C)c4ccc(CC(C)C)cc4)cc3)c2=O)cc1 (stereo unspecified)
inactive: EKVX NSCLC 77.4% | SN12C renal 23.4% | TK-10 renal 10.1% | CAKI-1 renal 30.9% | A498 renal 83.3%
active: UO-31 renal -6.91% | ACHN renal -44.4% | CCRF-CEM leukemia -22.2% | MOLT-4 leukemia -18.3%

CC(C)(C)CC(C)(C)Nc1c(-c2ccc(-c3ccccc3)cc2)nc2cnccn12
inactive: EKVX NSCLC 92.7% | SN12C renal 98.7% | UO-31 renal 68.8% | TK-10 renal 86.6% | ACHN renal 100% | CAKI-1 renal 76.1% | A498 renal 75.9% | CCRF-CEM leukemia 72.9% | MOLT-4 leukemia 62.5%

CC(C)(C)OC(=O)N1Cc2cc3ccccc3nc2C1CO (stereo unspecified)
inactive: EKVX NSCLC 92.9% | SN12C renal 98.9% | UO-31 renal 87% | TK-10 renal 106% | ACHN renal 111% | CAKI-1 renal 53.2% | A498 renal 97.1% | MOLT-4 leukemia 128%

CC(C)n1nc(C#Cc2cccc(O)c2)c2c(N)ncnc21
active: EKVX NSCLC -27.1% | SN12C renal -44.3% | UO-31 renal -63.4% | TK-10 renal -87.4% | ACHN renal -47.3% | CAKI-1 renal -66.8% | A498 renal -84.9% | CCRF-CEM leukemia -21% | MOLT-4 leukemia -36.1%

CCc1c(C(=O)N[C@@H]2c3cc(Cl)ccc3CC[C@@H]2O)[nH]c(C)c1C(C)=O
inactive: EKVX NSCLC 76% | UO-31 renal 76.8% | ACHN renal 77.6% | CAKI-1 renal 71.5% | A498 renal 67.6% | CCRF-CEM leukemia 85.2% | MOLT-4 leukemia 68.8%

C=C1C(=O)O[C@H]2[C@H]1CC/C(COC(=O)/C=C\C(=O)NCc1ccc(Cn3c(=O)sn(CCCC)c3=O)cc1)=C\CC[C@@]1(C)O[C@@H]21
inactive: A498 renal 11.2%
active: EKVX NSCLC -48% | SN12C renal -93% | TK-10 renal -76.9% | ACHN renal -100% | CAKI-1 renal -78.8% | CCRF-CEM leukemia -26.1% | MOLT-4 leukemia -17.4%

N[C@@H]1CCC[C@H]1NCCCCN1C(=O)c2cccc3cccc(c23)C1=O
inactive: EKVX NSCLC 85.6% | UO-31 renal 56.2% | TK-10 renal 76.6% | ACHN renal 52.9% | CAKI-1 renal 81.3% | A498 renal 34.8%

CNC(=O)c1cc(Oc2ccc3nc(Nc4cc(Cl)cc(Cl)c4)ccc3c2)ccn1
inactive: EKVX NSCLC 53.1% | SN12C renal 78.9% | UO-31 renal 58.9% | TK-10 renal 74.3% | CAKI-1 renal 84.1% | A498 renal 35.2% | CCRF-CEM leukemia 81.1% | MOLT-4 leukemia 33.7%

N#Cc1c(N)nc2c(nnn2-c2cccc(Br)c2)c1N
inactive: EKVX NSCLC 43.6% | SN12C renal 93.4% | UO-31 renal 72.8% | TK-10 renal 119% | CAKI-1 renal 98.1% | A498 renal 105% | CCRF-CEM leukemia 97.9% | MOLT-4 leukemia 83.3%

COc1ccc(-c2cncnc2N)cc1OC
inactive: SN12C renal 109% | UO-31 renal 101% | ACHN renal 104% | CAKI-1 renal 101% | A498 renal 87.8% | CCRF-CEM leukemia 95.9%

Clc1ccc(-c2nnc(Cn3ccnc3)o2)cc1
inactive: EKVX NSCLC 104% | UO-31 renal 87% | TK-10 renal 128% | ACHN renal 98.9% | CAKI-1 renal 82.3% | A498 renal 96.1% | CCRF-CEM leukemia 107% | MOLT-4 leukemia 96.5%

CCNCCNc1cc(C2CCCC2)c(C#N)c2nc3ccccc3n12
inactive: EKVX NSCLC 38% | SN12C renal 46.3% | CAKI-1 renal 39.5% | A498 renal 75.4%
active: UO-31 renal -74.9% | ACHN renal -34.7% | CCRF-CEM leukemia -8.07% | MOLT-4 leukemia -17.9%

CC(C)(C)N1CC(OC(N)=O)C1
inactive: EKVX NSCLC 90.2% | SN12C renal 100% | UO-31 renal 85.5% | ACHN renal 106% | CAKI-1 renal 41% | A498 renal 105%

CCn1c(Sc2nnc(NC(=O)CSC(=S)N3CCCCC3)s2)nc2c1c(=O)n(C)c(=O)n2C
inactive: EKVX NSCLC 88.5% | SN12C renal 96.6% | UO-31 renal 79.8% | TK-10 renal 95.8% | ACHN renal 77.5% | CAKI-1 renal 47.7% | CCRF-CEM leukemia 84.7% | MOLT-4 leukemia 97.6%
